Measured values taken from PubChem BioAssay AID619 (University of Pittsburgh Molecular Library Screening Center, 2007).
About 520 (0.54%) of roughly 97,000 compounds were called active. This excerpt belongs to a sample that is enriched for actives. Unmarked numbers belong to inactive results.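 How the source made its calls: active means inhibition of 50% or more in the single-concentration screen; inactive means inhibition below 50%.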

What follows are compounds tested against Serine/threonine-protein kinase PLK1 (Homo sapiens) (UniProt P53350) (assay: Plk1 peptide phosphorylation blockers – biochemical, TR-FRET, primary screen (AID 619;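 further: 0% = DMSO max control and 100% = H-89 dihydrochloride min control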)). Settings: recombinant PLK1 kinase, at 10 µM, hits give high values.
Sequence of Serine/threonine-protein kinase PLK1 (Homo sapiens) (P53350 whole entry, looked up): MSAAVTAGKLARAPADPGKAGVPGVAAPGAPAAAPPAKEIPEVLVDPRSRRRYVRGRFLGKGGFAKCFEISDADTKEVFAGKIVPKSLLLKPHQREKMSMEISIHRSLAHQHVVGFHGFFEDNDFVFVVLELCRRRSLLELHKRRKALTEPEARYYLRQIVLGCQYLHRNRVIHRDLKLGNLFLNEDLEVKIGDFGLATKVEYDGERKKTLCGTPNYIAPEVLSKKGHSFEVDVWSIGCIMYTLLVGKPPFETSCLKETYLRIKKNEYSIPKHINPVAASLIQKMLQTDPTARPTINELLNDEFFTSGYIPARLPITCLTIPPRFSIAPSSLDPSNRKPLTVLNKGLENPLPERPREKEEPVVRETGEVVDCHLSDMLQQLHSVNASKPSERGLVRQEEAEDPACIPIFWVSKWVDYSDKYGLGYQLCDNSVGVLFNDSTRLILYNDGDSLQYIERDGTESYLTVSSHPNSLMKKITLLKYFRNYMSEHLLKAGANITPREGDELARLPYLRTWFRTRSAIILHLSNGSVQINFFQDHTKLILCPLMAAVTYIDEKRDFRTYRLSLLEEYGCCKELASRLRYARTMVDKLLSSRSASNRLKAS
`Cc1nc2nc(C)c(CCC(=O)N3CCN(c4ccccc4)CC3)c(C)n2n1` gave an inhibition of 4.83%.
`Cc1cc(OCCOc2cccc3cccnc23)c(C)cc1Cl` was tested, and the inhibition was -13.9%.
`O=S(=O)(c1cnccc1N1CCN(/N=C/c2ccc(Br)cc2)CC1)N1CCCCC1` was tested, and the inhibition was -2.5%.
Compound `Cc1ccccc1CSCCNC(=O)c1ccc(Cl)c(S(=O)(=O)N2CCOCC2)c1` has an inhibition of -1.84%.
Work on `Fc1ccc(N2N=C(c3cccs3)CC2c2ccco2)c(F)c1` (centres undefined) yielded an inhibition of -0.33%.
With `O=C1c2ccccc2C(=O)N1CC1c2ccccc2CCN1S(=O)(=O)c1ccccc1` (centres undefined) the inhibition was -13.2%.
With `CCOC(=O)C1=C(C)NC2=C(C(=O)CC(C)(C)C2)C1c1ccsc1` (centres undefined) the inhibition was -9.3%.
`CCSc1nnc(NC(=O)Cc2ccccc2OC)s1` gave an inhibition of -15.2%.
`Cc1oc2nc(SCC(=O)NCc3cccnc3)nc(N)c2c1C` was tested, and the inhibition was 5.49%.
Work on `O=C(CSc1ncnc2c1cnn2CCc1ccccc1)Nc1ccc(F)cc1` yielded an inhibition of -7.32%.
Work on `CC(=O)c1ccc(OCCN2CCOCC2)cc1` yielded an inhibition of -17.4%.
`CNC(=O)CN1C(=O)c2ccccc2S1(=O)=O` was tested, and the inhibition was 58.4% (active).
In the case of `Oc1ccc(-c2onc3ccc(Cl)cc23)cc1`, the inhibition is reported as 7.69%.
`O=C(/C=C/c1ccccc1)N/C(=C/c1ccccc1)C(=O)Nc1ccccc1O` gave an inhibition of -4.44%.
For `CCC(C)NC(=O)CCCc1ccccc1` (centres undefined), the inhibition was 3.26%.
In the case of `CCCC(=O)n1nc(-c2ccccc2)nc1N`, the inhibition is reported as -4.99%.
For `Cc1ccc(C(=O)N/C(=C/C=C/c2ccccc2)C(=O)NCc2ccco2)cc1`, the inhibition was -5.76%.
In the case of `COCCCNC(=O)C1CC(=O)N(CCc2ccccc2)C1` (centres undefined), the inhibition is reported as -12.8%.
For `Cc1cccc(N2C(=O)SC(N(CC(=O)O)c3cccc(C)c3)C2=O)c1` (centres undefined), the inhibition was 68.7% (active).
With `CCOC(=O)N1CCC(N(CCOC)C(=O)Nc2ccc(C)c(C)c2)CC1` the inhibition was -7.06%.
`Cc1ccc(-n2c(CNc3ccc(F)cc3)nnc2SCC(=O)N2CCOCC2)cc1` showed an inhibition of -8.34%.
With `COc1ccc(Nc2nc(Cl)nc(NCc3ccco3)n2)cc1` the inhibition was -10.4%.
`C=CCn1c(SCc2c(C(=O)OC)sc(N)c2C(=O)OC)nnc1-c1ccc(Cl)cc1` was tested, and the inhibition was 0.32%.
For `Cc1noc(C)c1COC(=O)c1cc2ccccc2cc1O`, the inhibition was -5.75%.
Compound `COc1ccc(NCc2nnc(SCc3ccccc3)n2-c2ccc(OC)cc2)cc1` has an inhibition of -14.5%.
`Cc1onc(-c2ccccc2)c1C(=O)N1CCOCC1` was tested, and the inhibition was -6.08%.
`C=CCNc1nc(N)c(C(=C(C#N)C#N)c2ccccc2)s1` showed an inhibition of -9.14%.
For `C/C(=N/NC(=O)c1ccc(NC(=O)c2ccc(F)cc2)cc1)c1ccccc1`, the inhibition was -9.91%.
With `Nc1ccc(-n2nncc2-c2ccco2)cc1` the inhibition was -4.39%.
Work on `CC1C/C(=N/NC(=O)c2cccs2)CC(C)(C)C1` (centres undefined) yielded an inhibition of -10.1%.
Work on `CCOC(=O)C1=C(NC(=S)NC(=O)c2ccccc2)c2ccccc2CC1(C)C` yielded an inhibition of 5.6%.
`CC1CN(c2cc(=O)n(-c3cccc(Br)c3)c(=O)[nH]2)CC(C)O1` (centres undefined) gave an inhibition of -9.28%.
`Cc1ccc(-c2nc(CS(=O)CC(=O)N3CCN(c4ncccn4)CC3)c(C)o2)cc1` (centres undefined) was tested, and the inhibition was 68.5% (active).
In the case of `Cc1ccc(S(=O)(=O)c2c(COC(=O)c3cccc(Cl)c3)c(-c3ccccc3)nn2C)cc1`, the inhibition is reported as 3.59%.
For `O=C(Nc1cccc(F)c1)c1ccc(S(=O)(=O)N2CCCC2)cc1`, the inhibition was 72.1% (active).
With `CCN1C(=O)C(CC(=O)Nc2cc(C)ccc2C)SC1=Nc1ccc(S(N)(=O)=O)cc1` (centres undefined) the inhibition was -2.89%.
Work on `Cc1cccc(N(CC(=O)N2CCOCC2)S(C)(=O)=O)c1` yielded an inhibition of -16.7%.
With `Cc1cccc(C(=O)Nc2ccccc2-c2nnn(CC(=O)Nc3ccc4c(c3)OCCO4)n2)c1` the inhibition was -19.8%.
In the case of `O=C(Cn1cncn1)N/N=C/c1c2ccccc2cc2ccccc12`, the inhibition is reported as -1.05%.
